Screening results (PubChem)
TRHR PAM = qHTS for Small Molecule Agonists and Allosteric Enhancers of Human TRH Receptor: Primary Screen for Enhancers. TRHR cells, fluo-8 calcium fluorescence, EC20 TRH enhancement. Thyrotropin-releasing hormone receptor (Homo sapiens), P34981. enhancement, % at 2 µM. 360,000 tested, 0.66% active; in the data active = enhancement above about 30%; note: 0% is about no effect
Target sequence (P34981 whole entry, looked up): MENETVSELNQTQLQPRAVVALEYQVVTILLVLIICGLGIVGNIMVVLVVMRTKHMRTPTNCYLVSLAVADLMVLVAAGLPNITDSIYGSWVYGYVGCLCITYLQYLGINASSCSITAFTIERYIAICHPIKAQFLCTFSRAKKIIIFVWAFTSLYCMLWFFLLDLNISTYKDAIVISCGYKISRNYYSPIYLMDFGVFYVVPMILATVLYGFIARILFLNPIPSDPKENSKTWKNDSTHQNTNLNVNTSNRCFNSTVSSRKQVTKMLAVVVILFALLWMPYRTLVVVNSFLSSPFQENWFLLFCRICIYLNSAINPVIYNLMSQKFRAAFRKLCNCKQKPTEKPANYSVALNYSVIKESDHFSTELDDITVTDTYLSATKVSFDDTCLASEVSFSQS
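Enhancer read-out: after compound pinning and an initial kinetic agonist-mode read, an EC20 of TRH (10 nM final) was injected and fluo-8 calcium signal (Ex 480/Em 530) followed at 1 s/cycle for 100 cycles in TRHR-expressing cells.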
D1 agonist = Allosteric Agonists of the Human D1 Dopamine Receptor: qHTS | D(1A) dopamine receptor (Homo sapiens), P21728 | HEK293 T-REx D1 cells, calcium flux, agonist mode | activation, % at 2 µM | 360,000 tested, 1% active | AID 504660, 2011; note: 0% is about no effect
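Agonism was scored from calcium flux recorded over 180 s (1 read/s) after pintool compound addition, following a 10-cycle baseline. Cells were inducible force-coupled HEK293 TREx D1, plated overnight at 30 C and loaded with no-wash calcium dye.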
D1 potentiator = Potentiators of Human D1 Dopamine Receptor: qHTS. HEK293 TREx D1 cells, calcium flux, dopamine EC20 potentiation. 360,000 tested, 0.036% active. AID 504651, 2011. D(1A) dopamine receptor (Homo sapiens), P21728. potentiation, % at 10 µM; in the data active = potentiation above about 30%; note: 0% is about no effect
D1 antag = Antagonist of Human D 1 Dopamine Receptor: qHTS; activity change, negative = inhibition, % at 10 µM; D(1A) dopamine receptor (Homo sapiens), P21728; HEK293 TREx D1 cells, calcium flux, dopamine EC80; hits give low values; 360,000 tested, 3.2% active; in the data active = activity change below about -30%; note: % is set by controls: 0 for no effect and ±100 for the full control effect
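Allosteric or orthosteric antagonism assessed as attenuation of the calcium response to EC80 dopamine, added 180 s after compound, in induced HEK293 Trex D1 cells loaded with no-wash calcium dye.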
TRHR agonist = qHTS for Small Molecule Agonists and Allosteric Enhancers of Human TRH Receptor: Primary Screen for Agonists | activation, % at 2 µM | 360,000 tested, 0.18% active | Thyrotropin-releasing hormone receptor (Homo sapiens), P34981 | TRHR cells, calcium flux fluo-8, FDSS agonist mode | AID 493084, 2011; note: 0% is about no effect
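Agonist-mode FDSS calcium read (Ex 480/Em 530, 1 s cycles) in 1536-well TRHR cells with fluo-8 dye, after 10-cycle baseline and 23 nL compound addition; TRH at EC20 (10 nM final) added afterwards for the enhancer phase.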
Active calls of the source: *. Compounds with a hit are over-represented: about 4.7% of the library has one in this group of screens. Cut-off read from the data, not from the text of the source, unless noted: active = activation above about 30%; inactive = the rest.

Screening Cc1cccc(NC(=O)CN2C(=O)C(c3ccccc3)=NC23CCC(C)CC3)c1 (stereo unspecified) returned TRHR PAM 5, D1 agonist 3, D1 potentiator 2, D1 antag 22 and TRHR agonist 2.
O=C(NNC(=O)C1CCCCC1)c1ccncc1 was read as TRHR PAM 10, D1 agonist 4, D1 antag 17 and TRHR agonist 0.
`Cc1cc(Br)ccc1NC(=O)C1(S(=O)(=O)c2ccc(Cl)cc2)CC1` gave TRHR PAM 0, D1 agonist 1, D1 potentiator 0, D1 antag 2 and TRHR agonist -1.
`Fc1cc2[nH]c(=S)[nH]c2cc1Cl` gave TRHR PAM -6, D1 agonist 2, D1 potentiator -4, D1 antag -41* and TRHR agonist -1.
`C=C1CC[C@@H]2[C@](C)(CO)[C@H](O)CC[C@@]2(C)[C@@H]1/C=C/C1=CCOC1=O` gave TRHR PAM 12, D1 agonist 4, D1 potentiator -2, D1 antag -10 and TRHR agonist 0.
`S=C(NCC1CCCO1)N1CCN(c2nc(-c3ccc(Cl)cc3)cs2)CC1` (stereo unspecified) gave TRHR PAM -2, D1 agonist 1, D1 potentiator -1, D1 antag -30* and TRHR agonist 0.
Screening CN1CCN(C(=O)C2=C[C@H](c3coc4ccccc4c3=O)C[C@H](OCc3ccc(CO)cc3)O2)CC1 returned TRHR PAM -8, D1 agonist -3, D1 potentiator 34*, D1 antag -20 and TRHR agonist 0.
For COc1ccc(NS(=O)(=O)c2ccc3c(c2)CCN3C(=O)C2CC2)cc1OC the results were TRHR PAM -5, D1 agonist 17, D1 potentiator -3, D1 antag -33* and TRHR agonist 0.
CCOC(=O)c1cccc(NC(=O)/C=C/c2ccc([N+](=O)[O-])cc2)c1 was read as TRHR PAM -4, D1 agonist 6, D1 potentiator -4, D1 antag -44* and TRHR agonist 0.
COC(=O)c1cc2sc(Cl)cc2n1Cc1nc(-c2ccccc2F)oc1C was read as TRHR PAM -2, D1 agonist 0, D1 potentiator 1, D1 antag 6 and TRHR agonist 0.
`Cn1c(=O)c(/C=C/c2ccc(F)cc2)nc2ccccc21` gave TRHR PAM -9, D1 agonist 0, D1 potentiator -3, D1 antag -2 and TRHR agonist 5.
For Cc1cc(NC(=O)c2ccc3c(c2)N(Cc2cccc(Cl)c2)C(=O)c2ccccc2S3=O)ccc1Br (stereo unspecified) the results were TRHR PAM 2, D1 agonist 6, D1 potentiator -3, D1 antag 6 and TRHR agonist 1.
Screening CCC(C)NC(=O)c1ccc(CS(=O)(=O)c2ccc(OC)cc2)o1 (stereo unspecified) returned TRHR PAM -6, D1 agonist -1, D1 potentiator 8, D1 antag -38* and TRHR agonist 0.
Screening O=C(Cn1ccn(-c2ccc(F)cc2)c(=O)c1=O)Nc1ccccc1C(F)(F)F returned TRHR PAM -1, D1 agonist 3, D1 potentiator -4, D1 antag -1 and TRHR agonist 0.
`CC(C)(C)c1ccc(-n2nc(C#N)c(Cl)cc2=O)cc1` gave TRHR PAM -20, D1 agonist 1, D1 potentiator -5, D1 antag -41* and TRHR agonist 2.
For O=C(NC[C@@H]1CCCO1)c1cccc2c1C(=O)c1ccc(Cl)cc1S2(=O)=O the results were TRHR PAM 2, D1 agonist -3, D1 potentiator 0 and TRHR agonist 0.
For COc1ccc(C2CC(=O)c3cc(-c4nc(-c5ccc(Cl)cc5)c(C)s4)c(=O)[nH]c3C2)cc1 (stereo unspecified) the results were TRHR PAM 12, D1 agonist 2, D1 potentiator 2, D1 antag 14 and TRHR agonist 0.
For O=C(Oc1ccc2c(c1)O/C(=C\c1ccncc1)C2=O)c1cccs1 the results were TRHR PAM 6, D1 agonist 37*, D1 potentiator -4, D1 antag -10 and TRHR agonist 0.
Screening CCc1ccc(C(=O)c2c(N)c(-c3nc(-c4ccc5c(c4)OCO5)cs3)c3ccccn23)cc1 returned TRHR PAM 4, D1 agonist 1, D1 potentiator -2, D1 antag -21 and TRHR agonist 2.
Screening COc1ccc(NS(=O)(=O)c2ccc(S(=O)(=O)N3CCOCC3)cc2)cc1 returned TRHR PAM 2, D1 agonist 34*, D1 potentiator -4, D1 antag -33* and TRHR agonist 2.
Screening Brc1ccccc1OCCCN1CCCCCC1 returned TRHR PAM 9, D1 agonist 4, D1 potentiator -9, D1 antag -60* and TRHR agonist 1.
For CC(=O)c1ccc(-c2csc3ncnc(Sc4nnnn4C)c23)cc1 the results were TRHR PAM 3, D1 agonist 9, D1 potentiator 6, D1 antag -4 and TRHR agonist 0.
For O=C(CCc1ccccc1)N/N=C/c1cc(Br)ccc1O the results were TRHR PAM -1, D1 agonist 29, D1 potentiator -3, D1 antag -43* and TRHR agonist 0.
`Cc1ccccc1C(=O)Nc1ccnn1C1CCN(Cc2c(C)n(C)c3ccccc23)CC1` gave TRHR PAM 10, D1 agonist 12, D1 potentiator -3, D1 antag -34* and TRHR agonist 0.
CC(C)(C)C1CCc2c(sc(NC(=O)c3cccs3)c2C(N)=O)C1 (stereo unspecified) was read as TRHR PAM -4, D1 agonist 4, D1 potentiator 33*, D1 antag 12 and TRHR agonist 0.
`COc1cc2[nH]c(=O)n(Cc3ccc(C(=O)NCc4ccccc4)cc3)c(=O)c2cc1OC` gave TRHR PAM 3, D1 agonist 1, D1 potentiator 3, D1 antag 47 and TRHR agonist 0.
For COc1cc2ccccc2cc1C(=O)N(CCN(C)C)c1nc2c(F)cc(F)cc2s1 the results were TRHR PAM 0, D1 agonist 1, D1 potentiator -6, D1 antag -36* and TRHR agonist 0.
